This passage reports Potency results from PubChem BioAssay AID493170 (National Center for Advancing Translational Sciences (NCATS), 2011).

Inconclusive results are not listed. Where a call stands in place of a potency, no number is given. The source made the active and inactive calls. Calls come from the whole dose curve; as a rule, active = well fitted inhibition curve with a large enough effect; inconclusive = small, poorly fitted or top-dose-only effect, or effect the other way; inactive = flat fitted curve, though single readings scatter.
Potency is the fitted concentration of half-maximal effect.

Ubiquitin carboxyl-terminal hydrolase 2 (Homo sapiens), sequence (O75604 whole entry, looked up): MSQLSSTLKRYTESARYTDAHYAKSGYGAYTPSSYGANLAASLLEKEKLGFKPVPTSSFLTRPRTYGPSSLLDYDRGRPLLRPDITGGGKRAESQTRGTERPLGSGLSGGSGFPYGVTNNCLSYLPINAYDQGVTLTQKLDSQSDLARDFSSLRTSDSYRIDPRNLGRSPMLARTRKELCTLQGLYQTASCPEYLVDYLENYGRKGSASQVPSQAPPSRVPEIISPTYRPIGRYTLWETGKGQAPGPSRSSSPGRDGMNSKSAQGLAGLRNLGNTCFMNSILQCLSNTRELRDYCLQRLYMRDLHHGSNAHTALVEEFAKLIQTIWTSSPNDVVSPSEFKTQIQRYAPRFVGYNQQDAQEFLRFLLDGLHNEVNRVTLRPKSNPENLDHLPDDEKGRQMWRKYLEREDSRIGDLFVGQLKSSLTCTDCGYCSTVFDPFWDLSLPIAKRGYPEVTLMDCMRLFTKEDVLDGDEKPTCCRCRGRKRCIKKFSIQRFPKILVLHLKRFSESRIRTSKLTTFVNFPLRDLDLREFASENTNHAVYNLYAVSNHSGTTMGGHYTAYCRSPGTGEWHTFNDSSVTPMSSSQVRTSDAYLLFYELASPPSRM

In the experiment the target is Ubiquitin carboxyl-terminal hydrolase 2 (Homo sapiens) (UniProt O75604). Put plainly: Ub-rhodamine 110 based assay for inhibitors Ubiquitin-specific Protease USP2a. Note: nearly all actives have a fitted effect of over 50% in size. The note with it: USP2a Ub-rhodamine110 cleavage, fluorescence; series mostly up to 38.3 µM. The gist of the method:
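Kinetic fluorescence (485/531 nm) read each minute over 7 min after adding Ub-Rhod110 (150 nM final) to USP2a (5 nM final). The enzyme had 30 min RT exposure to compounds beforehand in Tris pH 8.0 buffer with CaCl2, CHAPS and beta-ME.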
In the case of `O=C1N=c2ccccc2=C1c1sc(Nc2ccc(O)cc2)nc1O`, the Potency is 7.94 µM (active).

For `CN(C)c1ccc(C(CN)c2c[nH]c3ccccc23)cc1` (stereo unspecified), the Potency entry is “inactive”.

For the molecule `CCC(C(=O)NCc1ccccc1OC)n1nc(C)n2c(cc3occc32)c1=O` (stereo unspecified), the Potency entry was “inactive”.

On to `O=C(Nc1ccc(Oc2ccc(Cl)cc2)cc1)c1ncn[nH]1`, for which the Potency entry was “inactive”.

With `O=C(COc1ccccc1)NCc1nnc(SCC(=O)Nc2nccs2)n1-c1ccccc1`, the Potency result was “inactive”.

Take `CCOc1ccccc1N(CC(=O)NC(C)(C)C)C(=O)c1ccc(CN2CCOCC2)o1`: the Potency result is “inactive”.

Consider `O=C(CCCN1C(=O)c2ccccc2C1=O)NC1=NCCS1`, for which the Potency entry is “inactive”.

For `CCOc1ccc2[nH]c(=O)c(CN(Cc3cccs3)Cc3nnnn3C(C)(C)CC)cc2c1`, the Potency entry is “inactive”.

Consider `CCOC(=O)c1c(-c2ccc(C)o2)csc1NC(=O)COC(=O)c1ccc(NC(N)=O)cc1`, for which the Potency was 7.08 µM (active).

As to `CCOC(=O)c1c(NC(C)=O)sc2c1CCCNC2=O`, the Potency result was “inactive”.

For `O=C1COc2ccc(C(=O)COC(=O)/C=C/c3ccc(Br)o3)cc2N1`, the Potency was 2.24 µM (active).

For `C=CC[C@H](CC(=O)OC(C)(C)C)C(=O)OC[C@@H]1CCCN1C(=O)[C@H](CC=C)CC(=O)N[C@H](CO)Cc1ccccc1`, the Potency result is “inactive”.

Turning to `O=C(/C=C/c1ccc(O)c(O)c1)c1ccc(S(=O)(=O)N2CCCCCC2)cc1`, the Potency is 3.98 µM (active).

`CN1CCN(CCC(=O)N/N=C/c2cc([N+](=O)[O-])ccc2O)CC1`: the Potency result is “inactive”.

With `Cc1cc(C)c(NC(=O)C[N+](C)(C)CC(O)COc2cccc3ccccc23)c(C)c1` (stereo unspecified), the Potency result was “inactive”.

In the case of `O=C(N/N=C/c1ccc(-c2ccc(S(=O)(=O)Nc3ncccn3)cc2)o1)c1cc2ccccc2cc1O`, the Potency is 4.47 µM (active).
